PubChem BioAssay AID504727 (Broad Institute, 2011)
Activity calls are given as the source filed them.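 The calls were made as follows: active = fitted half-maximal concentration AC50 at or below ten times the highest valid tested dose, with signal falling as DNA is displaced (actives reach about 34 µM in these data); inconclusive = flat fit at moderate signal loss, or poor fit quality; inactive = the rest, including signal rising instead of falling.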

Test: DNA intercalators displacing acridine orange, dose response, artefact control for KSHV LANA DNA-binding inhibitor project, biochemical, fluorescence polarization, cherry-picked samples, set 2 (AID 504727)
Conditions: AC50: Acridine orange-DNA displacement; series mostly up to 35 µM
For `CCc1ccc(C2CC(c3cccc(Cl)c3)n3nc(N)nc3N2)cc1` (stereo not drawn), the AC50 was “inactive”. In the case of `COC(=O)c1ccccc1-c1c2ccc(=N)cc-2oc2cc(N)ccc12`, the AC50 is reported as 0.035 µM (active). For `Nc1nc(SCC(=O)N2CCCCC2)[nH]c(=O)c1NC(=O)c1cccs1`, the AC50 was “inactive”. For `CCN(Cc1ccccc1)C(=O)c1cccc(S(=O)(=O)N2CCN(Cc3ccccc3)CC2)c1`, the AC50 was “inactive”. In the case of `Fc1ccc(C2=CC(c3ccc(Br)o3)n3ncnc3N2)cc1` (stereo not drawn), the AC50 is reported as 11.7 µM (active). In the case of `O=[N+]([O-])c1cccc(CSc2nc3ccccc3[nH]2)c1`, the AC50 is reported as “inactive”. With `O=C(N/N=C\c1ccc([N+](=O)[O-])o1)c1cncc(Br)c1` the AC50 was “inactive”. In the case of `COc1ccc(C2C(C(=O)c3cccs3)=C(O)C(=O)N2c2nncs2)cc1` (stereo not drawn), the AC50 is reported as 3.42 µM (active). For `Nc1cccc(N2C(=O)c3cccc4c(N)ccc(c34)C2=O)c1`, the AC50 was 5.76 µM (active). In the case of `O=c1ccc2cc3c4c(c2o1)CCCN4CCC3`, the AC50 is reported as 15.1 µM (active). For `CSCCC(NC(=O)c1ccccc1Cl)C(=O)N1CCCC(C)C1` (stereo not drawn), the AC50 was “inactive”. With `CCCc1nc(SC)[nH]c(=O)c1C` the AC50 was “inactive”. For `O=C1NC(=S)S/C1=C\C=C\c1ccc([N+](=O)[O-])o1`, the AC50 was “inactive”. For `Cc1c(NC(=O)CCC2CCCCC2)cc(C(=O)N2CCOCC2)cc1[N+](=O)[O-]`, the AC50 was “inactive”. With `CCn1c(=O)c(C(=O)NCCN2CCCCC2)c(O)c2ccccc21` the AC50 was “inactive”. For `Cc1cc(NC(=O)CSc2nnc(COc3cccc(C)c3C)n2C)no1`, the AC50 was “inactive”. With `O=C(Nc1ccccc1F)C(=Cc1sc(N2CCOCC2)nc1-c1ccccc1)C(=O)Nc1ccccc1F` the AC50 was 25.1 µM (active). In the case of `Cc1nc(Cl)c2c(n1)NC1=C(O2)C(=O)CCC1`, the AC50 is reported as 11.1 µM (active). With `Cc1nc2c(=O)[nH]c(=S)[nH]c2[nH]c1=O` the AC50 was “inactive”. For `COC(=O)c1ccccc1NC(=O)CCS(=O)(=O)c1ccc(Br)cc1`, the AC50 was “inactive”. With `CCN(C(=O)COC(=O)CNS(=O)(=O)c1ccc(SC)c([N+](=O)[O-])c1)C1CCCCC1` the AC50 was “inactive”. In the case of `O=C(O)c1ccc(-n2cccc2/C=C2/SC(=O)N(CC(=O)N3CCCC3)C2=O)cc1`, the AC50 is reported as “inactive”. In the case of `Nc1cc(N)nc(SCC(=O)N2CCCCC2)n1`, the AC50 is reported as “inactive”. In the case of `COc1cccc2c1C(=O)c1c(O)c3c(c(O)c1C2=O)C[C@](O)(C(C)=O)C[C@H]3O[C@@H]1C[C@@H](N)[C@@H](O)[C@@H](C)O1`, the AC50 is reported as 2.98 µM (active). With `O=C(CSc1nc2ccccc2[nH]1)Nc1cccc(S(=O)(=O)N2CCOCC2)c1` the AC50 was “inactive”. With `CCOc1ccc(C(C)NC(=O)c2ccccc2OCc2c(C)noc2C)cc1OCC` (stereo not drawn) the AC50 was “inactive”. In the case of `COc1ccc(OC)c(NC(=O)c2nnn(Cc3ccc(Br)cc3F)c2N)c1`, the AC50 is reported as “inactive”. For `CCN(CC)C(=O)C1c2ccccc2Oc2ccccc21`, the AC50 was “inactive”. In the case of `CC(C)CCN1C(=O)c2cccc3c(N)ccc(c23)C1=O`, the AC50 is reported as 7.39 µM (active). For `O=C(O)Cc1c[nH]c2cccc(O)c12`, the AC50 was “inactive”. With `COc1cccc(/C=N/NC(=O)C(=O)NCc2cccnc2)c1O` the AC50 was “inactive”. With `CN1CCN(C(=S)c2ccc(N(C)C)cc2)CC1` the AC50 was “inactive”. With `NC(=O)c1ccc(NC(=O)C2COc3ccccc3O2)cc1` (stereo not drawn) the AC50 was “inactive”. With `CCCN(CCC)C(=O)C1c2ccccc2Oc2ccccc21` the AC50 was “inactive”. With `COc1cc2c(cc1OC)-c1cc3ccc4c(c3c[n+]1CC2)OCO4` the AC50 was 32.2 µM (active). For `COCCN(C(=O)CN1CCCc2ccccc21)c1c(N)n(Cc2ccccc2)c(=O)[nH]c1=O`, the AC50 was “inactive”. With `O=C1C=C(c2ccoc2)N2CCC[C@H]2C1` the AC50 was “inactive”. With `Nc1ccc2nc3c(=O)[nH]c(=S)[nH]c3nc2c1` the AC50 was 3.69 µM (active).
